Laboratory results as given in the supplement of paper PMC7366291.
Where a name gives a salt, the structure may show the parent alone. ± gives the standard deviation of the averaged measurements.

Each compound was assayed on Danio rerio Tg(wt1b:EGFP) embryo, pronephros (assay: pronephric angle neck segment to proximal convoluted tubule (mean of left and right), fold change vs DMSO control; higher = larger pronephric angle). Conditions: 25 µM; exposure: 24-48 hpf.
Method in brief: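 Dechorionated Tg(wt1b:EGFP) zebrafish embryos were kept from 24 to 48 hpf at 28.5°C in HEPES-buffered E3 containing 0.003% PTU, 0.5% DMSO and 25 μM compound. The pronephroi were then imaged from the dorsal side in agarose-filled 96-well plates at 470 nm with 10 z-slices, and 16 reference points were placed by hand on maximum projections in Fiji so that a macro could calculate distances and angles. Values lying more than 2 SD from the mean of a feature were discarded. Every feature is given as a fold change against the mean of DMSO-treated embryos from the same day.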

SMILES	pronephric angle neck segment
Cc1cccc(C)c1NC(=O)CN1CCN(CCCC(c2ccc(F)cc2)c2ccc(F)cc2)CC1 [Lidoflazine]	0.988 ± 0.13
O=C(N/N=C/c1ccc([N+](=O)[O-])o1)c1ccc(O)cc1 [Nifuroxazide]	0.964 ± 0.028
COc1cc(OC)c(C(=O)CCCN2CCCC2)c(OC)c1 [Buflomedil hydrochloride]	1.01 ± 0.053
CC(C)(C)C(=O)OCOC(=O)[C@@H]1N2C(=O)[C@@H](NC(=O)[C@H](N)c3ccccc3)[C@H]2SC1(C)C [Pivampicillin]	0.9619 ± 0.0073
N[C@@H](C(=O)N[C@@H]1C(=O)N2C(C(=O)O)=C(Cl)CC[C@H]12)c1ccccc1 [Loracarbef]	0.999 ± 0.025
CC[N+](CC)(CC)CCC(O)(c1ccccc1)C1CCCCC1 (stereo not given) [Tridihexethyl chloride]	1.04 ± 0.026
C#CCN(C)CCCOc1ccc(Cl)cc1Cl [Clorgyline hydrochloride]	0.984 ± 0.047
CC[N+](C)(C)c1cccc(O)c1 [Edrophonium chloride]	0.876 ± 0.05
NC(CO)C(=O)NNCc1ccc(O)c(O)c1O (stereo not given) [Benserazide hydrochloride]	1.05 ± 0.039
O=C(OCC(O)CO)c1ccccc1Nc1ccnc2cc(Cl)ccc12 (stereo not given) [Glafenine hydrochloride]	1.02 ± 0.017
COc1ccccc1OCC(O)COC(N)=O (stereo not given) [Methocarbamol]	1 ± 0.013
OCCN1C[C@H](O)[C@@H](O)[C@H](O)[C@H]1CO [Miglitol]	0.982 ± 0.0086
OC(CCCN1CCCCC1)(c1ccccc1)c1ccccc1 [Diphenidol hydrochloride]	1.06 ± 0.02
CCCN(CCC)C(=O)C(CCC(=O)O)NC(=O)c1ccccc1 (stereo not given) [Proglumide]	1.037 ± 0.006
c1cnc(N2CCN(Cc3ccc4c(c3)OCO4)CC2)nc1 [Piribedil hydrochloride]	1.01 ± 0.055
CCc1cc(C(N)=S)ccn1 [Ethionamide]	0.96 ± 0.039
Cc1ccccc1OCC(O)CO (stereo not given) [Mephenesin]	0.993 ± 0.033
CN(C)CCOC(c1ccc(Cl)cc1)c1ccccn1 (stereo not given) [Carbinoxamine maleate salt]	1.01 ± 0.026
CO[C@H]1/C=C/O[C@@]2(C)Oc3c(C)c(O)c4c(O)c(c(/C=N/N5CCN(C6CCCC6)CC5)c(O)c4c3C2=O)NC(=O)/C(C)=C\C=C\[C@H](C)[C@H](O)[C@@H](C)[C@@H](O)[C@@H](C)[C@H](OC(C)=O)[C@@H]1C [Rifapentine]	1.1 ± 0.094
Clc1cccc(Cl)c1NC1=NCCN1 [Clonidine hydrochloride]	0.96 ± 0.067

SMILES	pronephric angle neck segment
COc1ccnc(C[S+]([O-])c2nc3cc(OC(F)F)ccc3[nH]2)c1OC (stereo not given) [Pantoprazole sodium]	1.062 ± 0.0021
Nc1nc(=O)n([C@@H]2CS[C@H](CO)O2)cc1F [(-)-Emtricitabine]	0.999 ± 0.073
CC[C@H]1OC(=O)[C@H](C)[C@@H](O[C@H]2C[C@@](C)(OC)[C@@H](O)[C@H](C)O2)[C@H](C)[C@@H](O[C@@H]2O[C@H](C)C[C@H](N(C)C)[C@H]2O)[C@](C)(O)C[C@@H](C)CN(C)[C@H](C)[C@@H](O)[C@]1(C)O [Azithromycin]	1.012 ± 0.0055
CCCOc1ccccc1-c1nc2[nH]nnc2c(=O)[nH]1 [Zaprinast]	1.08 ± 0.12
Cc1cc(C(=O)NNCc2ccccc2)no1 [Isocarboxazid]	1.382 ± 0.0021
CCN(CC)CCOC(=O)C(Cc1cccc2ccccc12)CC1CCCO1 (stereo not given) [Nafronyl oxalate]	1.04 ± 0.054
CN(C(=O)C(Cl)Cl)c1ccc(OC(=O)c2ccco2)cc1 [Diloxanide furoate]	1.25 ± 0.081
CN(CCCCCCCCCCN(C)C(=O)Oc1cccc([N+](C)(C)C)c1)C(=O)Oc1cccc([N+](C)(C)C)c1 [Demecarium bromide]	1.078 ± 0.0073
OC(CCN1CCCC1)(c1ccccc1)C1CCCCC1 (stereo not given) [Procyclidine hydrochloride]	0.954 ± 0.035
N/C(=N\C(=O)c1nc(Cl)c(N)nc1N)NCc1ccccc1 [Benzamil hydrochloride]	0.98 ± 0.018
CN1CCOC(c2ccccc2)c2ccccc2C1 (stereo not given) [Nefopam hydrochloride]	1.02 ± 0.012
CN1CCN(CCCN2c3ccccc3Sc3ccc(Cl)cc32)CC1 [Prochlorperazine dimaleate]	1.02 ± 0.027
CCCCCCCN(CC)CCCC(O)c1ccc(NS(C)(=O)=O)cc1 (stereo not given) [Ibutilide fumarate]	0.961 ± 0.086
Cc1ccc(-c2ncc(Cl)cc2-c2ccc(S(C)(=O)=O)cc2)cn1 [Etoricoxib]	1.04 ± 0.042
CN1CCN(CCCN2c3ccccc3Sc3ccc(S(=O)(=O)N(C)C)cc32)CC1 [Thioproperazine dimesylate]	0.945 ± 0.046
COc1cc2nc(N3CCN(C(=O)C4CCCO4)CC3)nc(N)c2cc1OC (stereo not given) [Terazosin hydrochloride]	0.9878 ± 0.0069
O=c1[nH]cc(F)c(=O)[nH]1 [5-fluorouracil]	1.024 ± 0.0061
Cc1ncc([N+](=O)[O-])n1CC(O)CCl (stereo not given) [Ornidazole]	0.985 ± 0.027
COc1ccccc1O [Guaiacol]	1.02 ± 0.035
Cc1ccc(-c2cc(C(F)(F)F)nn2-c2ccc(S(N)(=O)=O)cc2)cc1 [Celecoxib]	1.06 ± 0.014
